Laboratory results as given in PubChem BioAssay (NCI).
Several values for one entry are separate records, joined by “and”; a condition that tells them apart may be missing. Identical values can stand only once. About 79,000 compounds went through this panel and 15% of them were active in at least one assay; those are over-represented in the sample as a whole. Some compounds were tested as several samples or in several runs, with calls that do not always agree. Activity calls are given as the source filed them. Cut-off read from the data, not from the text of the source: active = growth inhibition above about 70%; inactive = the rest.

Columns and labels:
[1] = NCI Yeast Anticancer Drug Screen. Data for the rad52 strain (AID 147);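 note: 0% = growth of vehicle-treated control cultures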; conditions: S. cerevisiae rad52 mutant growth inhibition, stronger effect = higher value
Summary of the method: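 Genetically altered yeast (DNA damage repair defect) treated with compound; inhibition calculated relative to vehicle.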

[2] = NCI Yeast Anticancer Drug Screen. Data for the wt1 strain (AID 149);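 note: 0% = growth of vehicle-treated wt1 cultures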; conditions: S. cerevisiae wt1 strain (SPY 50644) growth inhibition, stronger effect = higher value
Summary of the method: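 Readout: yeast growth inhibition, normalised to vehicle controls, in the wt1 strain exposed to test compounds.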

[3] = NCI Yeast Anticancer Drug Screen. Data for the rad50EPP+ strain (AID 151);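 note: 0% = growth of vehicle-treated control cultures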; conditions: S. cerevisiae rad50 mutant strain, stronger effect = higher value
Summary of the method: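 Strain rad50EPP+; compound exposure; % growth inhibition vs vehicle.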

[4] = NCI Yeast Anticancer Drug Screen. Data for the mgt1 strain (AID 153); conditions: S. cerevisiae mgt1 mutant growth inhibition, stronger effect = higher value
Summary of the method: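 Read-out: yeast growth inhibition vs vehicle control. Strain mgt1, drawn from a panel altered in DNA damage repair or cell cycle control.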

[5] = NCI Yeast Anticancer Drug Screen. Data for the rad50 strain (AID 155);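 note: 0% = growth of vehicle-only cultures of the same strain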; conditions: S. cerevisiae rad50 strain growth inhibition, stronger effect = higher value
Summary of the method: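 Compounds were tested on a yeast strain with an engineered DNA damage repair alteration; the reported value is growth inhibition normalised to vehicle treatment.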

[6] = NCI Yeast Anticancer Drug Screen. Data for the mec2-1 strain (AID 157); conditions: S. cerevisiae mec2-1 strain, stronger effect = higher value
Summary of the method: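 Cells of the genetically defined mec2-1 yeast strain are incubated with test compound. Inhibition of growth is calculated against vehicle-treated controls.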

[7] = NCI Yeast Anticancer Drug Screen. Data for the rad14 strain (AID 159);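 note: 0% = growth of vehicle-treated control cultures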; conditions: S. cerevisiae rad14 strain growth inhibition, stronger effect = higher value
Summary of the method: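 Compound-treated yeast with a defined DNA-repair lesion; growth inhibition normalised to vehicle-treated cultures.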

[8] = NCI Yeast Anticancer Drug Screen. Data for the sgs1 mgt1 strain (AID 161);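 note: 0% = growth of cultures given vehicle only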; conditions: S. cerevisiae sgs1 mgt1 strain, stronger effect = higher value
Summary of the method: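 Read-out: growth inhibition vs vehicle controls. Cells: mutant yeast strain deficient in DNA damage repair.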

[9] = NCI Yeast Anticancer Drug Screen. Data for the CLN2oe strain (AID 163);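 note: 0% = growth of vehicle-only control cultures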; conditions: S. cerevisiae CLN2oe strain, stronger effect = higher value
Summary of the method: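 Strain altered in cell-cycle control, incubated with compound; growth compared to solvent-treated controls.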

[10] = NCI Yeast Anticancer Drug Screen. Data for the cln2 rad14 strain (AID 165);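 note: 0% = growth equal to vehicle treated cultures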; conditions: S. cerevisiae cln2 rad14 strain, stronger effect = higher value
Summary of the method: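 The screen exposed genetically defined yeast (cln2 rad14) to test compounds and scored growth inhibition relative to vehicle-treated controls.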

[11] = NCI Yeast Anticancer Drug Screen. Data for the bub3 strain (AID 167); conditions: S. cerevisiae bub3 mutant strain, stronger effect = higher value
Summary of the method: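 Growth of a checkpoint-deficient yeast mutant is measured after compound exposure. Values represent inhibition relative to vehicle.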

[12] = NCI Yeast Anticancer Drug Screen. Data for the wt2 strain (AID 169);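 note: 0% = growth of vehicle-treated yeast cultures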; conditions: S. cerevisiae wt2 strain growth inhibition, stronger effect = higher value
Summary of the method: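 Steps: yeast strain treated with compound; growth recorded; inhibition calculated relative to cultures given vehicle alone.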

[13] = NCI Yeast Anticancer Drug Screen. Data for the mlh1 strain (AID 171);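 note: 0% = growth of vehicle-treated control cultures of the same strain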; conditions: S. cerevisiae mlh1 strain growth inhibition, stronger effect = higher value
Summary of the method: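 Yeast screen: mutant strain plus compound, growth scored against vehicle control wells.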

[14] = NCI Yeast Anticancer Drug Screen. Data for the sgs1 strain (AID 173);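 note: 0% = growth of vehicle-only control cultures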; conditions: S. cerevisiae sgs1 mutant, stronger effect = higher value
Summary of the method: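 Inhibition of yeast growth served as the measure. The mutant strain was treated with each compound, and growth was normalised to cultures receiving vehicle alone.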

[15] = NCI Yeast Anticancer Drug Screen. Data for the mlh1 rad18 strain (AID 175); conditions: S. cerevisiae mlh1 rad18 strain growth inhibition, stronger effect = higher value
Summary of the method: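 Compound-treated yeast growth, normalised to vehicle controls. Strain bears defined DNA repair mutations.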

[16] = NCI Yeast Anticancer Drug Screen. Data for the rad18 strain (AID 177); conditions: S. cerevisiae rad18 mutant growth inhibition, stronger effect = higher value
Summary of the method: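 Inhibition values reflect reduced yeast growth compared with vehicle-treated controls, using a strain engineered with a DNA damage repair defect.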

[17] = at 5.0 µM (retest, dose inferred, filed as 0.5)
[18] = at 50.0 µM (retest, dose inferred, filed as 5.0)

Nc1ncnc2c1ncn2C1OC(CO)CC1O (stereo not drawn)
growth inhibition ([1]; at 1.2 µM): -20% (inactive) | growth inhibition ([1]; at 3.7 µM): -10% (inactive) | growth inhibition ([1]; at 11.0 µM): 24% (inactive) | growth inhibition ([1]; at 33.0 µM): 71% (active) | growth inhibition ([1]; at 100.0 µM): 91% (active) | growth inhibition ([2]; at 1.2 µM): -25% (inactive) | growth inhibition ([2]; at 3.7 µM): -10% (inactive) | growth inhibition ([2]; at 11.0 µM): -4% (inactive) | growth inhibition ([2]; at 33.0 µM): 54% (inactive) | growth inhibition ([2]; at 100.0 µM): 87% (active) | growth inhibition ([3]; at 1.2 µM): -16% (inactive) | growth inhibition ([3]; at 3.7 µM): -12% (inactive) | growth inhibition ([3]; at 11.0 µM): -10% (inactive) | growth inhibition ([3]; at 33.0 µM): -25% (inactive) | growth inhibition ([3]; at 100.0 µM): 0% (inactive) | growth inhibition ([4]; at 1.2 µM): -37% (inactive) | growth inhibition ([4]; at 3.7 µM): -3% (inactive) | growth inhibition ([4]; at 11.0 µM): 10% (inactive) | growth inhibition ([4]; at 33.0 µM): 62% (inactive) | growth inhibition ([4]; at 100.0 µM): 89% (active) | growth inhibition ([5]; at 1.2 µM): -9% (inactive) | growth inhibition ([5]; at 3.7 µM): -3% (inactive) | growth inhibition [5, 17]: 63% (inactive) and 14% (inactive) | growth inhibition ([5]; at 11.0 µM): 30% (inactive) | growth inhibition ([5]; at 33.0 µM): 76% (active) | growth inhibition [5, 18]: 90% (active) | growth inhibition ([5]; at 50.0 µM): 87.8% (active) and 6.15% (inactive) and 79.6% (active) | growth inhibition ([5]; at 100.0 µM): 91% (active) | growth inhibition ([6]; at 1.2 µM): -7% (inactive) | growth inhibition ([6]; at 3.7 µM): -8% (inactive) | growth inhibition [6, 17]: 63% (inactive) and 17% (inactive) | growth inhibition ([6]; at 11.0 µM): 7% (inactive) | growth inhibition ([6]; at 33.0 µM): 72% (active) | growth inhibition [6, 18]: 92% (active) and 91% (active) | growth inhibition ([6]; at 50.0 µM): 88% (active) and -5.4% (inactive) and 76.5% (active) | growth inhibition ([6]; at 100.0 µM): 92% (active) | growth inhibition ([7]; at 1.2 µM): -15% (inactive) | growth inhibition ([7]; at 3.7 µM): -1% (inactive) | growth inhibition ([7]; at 11.0 µM): 27% (inactive) | growth inhibition ([7]; at 33.0 µM): 76% (active) | growth inhibition ([7]; at 100.0 µM): 94% (active) | growth inhibition [8, 17]: -20% (inactive) and 14% (inactive) | growth inhibition [8, 18]: 89% (active) and 90% (active) | growth inhibition ([8]; at 50.0 µM): 87.5% (active) and 2.25% (inactive) and 72.8% (active) | growth inhibition ([9]; at 1.2 µM): 17% (inactive) | growth inhibition ([9]; at 3.7 µM): 9% (inactive) | growth inhibition ([9]; at 11.0 µM): 27% (inactive) | growth inhibition ([9]; at 33.0 µM): 47% (inactive) | growth inhibition ([9]; at 100.0 µM): 85% (active) | growth inhibition [10, 17]: 10% (inactive) and 9% (inactive) | growth inhibition [10, 18]: 87% (active) and 68% (inactive) | growth inhibition ([10]; at 50.0 µM): 81.8% (active) and -27.8% (inactive) and 59.8% (inactive) | growth inhibition ([11]; at 1.2 µM): -6% (inactive) | growth inhibition ([11]; at 3.7 µM): -2% (inactive) | growth inhibition [11, 17]: 34% (inactive) and 22% (inactive) | growth inhibition ([11]; at 11.0 µM): 34% (inactive) | growth inhibition ([11]; at 33.0 µM): 77% (active) | growth inhibition [11, 18]: 92% (active) | growth inhibition ([11]; at 50.0 µM): 89.3% (active) and -3.15% (inactive) and 83% (active) | growth inhibition ([11]; at 100.0 µM): 92% (active) | growth inhibition ([12]; at 1.2 µM): -7% (inactive) | growth inhibition ([12]; at 3.7 µM): -3% (inactive) | growth inhibition ([12]; at 11.0 µM): 13% (inactive) | growth inhibition ([12]; at 33.0 µM): 66% (inactive) | growth inhibition ([12]; at 100.0 µM): 91% (active) | growth inhibition ([13]; at 1.2 µM): -22% (inactive) | growth inhibition ([13]; at 3.7 µM): -5% (inactive) | growth inhibition ([13]; at 11.0 µM): 15% (inactive) | growth inhibition ([13]; at 33.0 µM): 66% (inactive) | growth inhibition ([13]; at 100.0 µM): 91% (active) | growth inhibition ([14]; at 1.2 µM): -14% (inactive) | growth inhibition ([14]; at 3.7 µM): 2% (inactive) | growth inhibition ([14]; at 11.0 µM): 25% (inactive) | growth inhibition ([14]; at 33.0 µM): 72% (active) | growth inhibition ([14]; at 100.0 µM): 90% (active) | growth inhibition [15, 17]: 39% (inactive) and 11% (inactive) | growth inhibition [15, 18]: 91% (active) and 92% (active) | growth inhibition ([15]; at 50.0 µM): 89.5% (active) and 1.35% (inactive) and 82.9% (active) | growth inhibition ([16]; at 1.2 µM): 4% (inactive) | growth inhibition ([16]; at 3.7 µM): 4% (inactive) | growth inhibition ([16]; at 11.0 µM): 52% (inactive) | growth inhibition ([16]; at 33.0 µM): 82% (active) | growth inhibition ([16]; at 100.0 µM): 92% (active)
